Experimental data reported in PubChem BioAssay (Tox21).
Records with an inconclusive call do not appear. Calls of active or inactive are those of the source. Calls come from the whole dose curve.

Experiment: qHTS assay to identify small molecule agonists of the endoplasmic reticulum stress response signaling pathway - cell viability counter screen (AID 1159517); note: nearly all actives have a fitted effect of over 50% in size
Conditions: ESRE-bla HeLa viability, CellTiter-Glo luminescence, 5 h; series mostly up to 61 µM
Text: U.S. Tox21 Program National Center for Advancing Translational Sciences [NCATS] NIH Chemical Genomics Center [NCGC] U.S. Environmental Protection Agency [EPA] National Institutes of Environmental Health Sciences [NIEHS] National Toxicology Program [NTP] U.S. Food and Drug Administration [FDA] Tox21 Assay Overview: Endoplasmic Reticulum (ER) plays an important role in cellular signaling, protein folding/maturation, stress response, lipid biosynthesis, calcium storage and release etc. Under stress conditions, proteins in ER misfold or unfold, and leading to the expression of ER stress responsive genes. ER stress has been associated with a variety of pathophysiological conditions such as cancer, inflammation, neurodegenerative diseases, diabetes, ischemic heart disease etc. To identify the compounds that induce ER stress response, an ER stress reporter cell line, CellSensor ESRE-bla HeLa (Life Technologies, Carlsbad, CA) containing a beta-lactamase reporter gene under control of the Endoplasmic reticulum Stress Response Element (ESRE) was used to screen Tox21 10K compound library. The cytotoxicity of the Tox21 compound library against the ESRE-bla HeLa cell line was tested in parallel by measuring cell viability using the CellTiter-Glo assay in the same wells.
Tox21 Assay Protocol Summary: ESRE-bla HeLa cells were dispensed at 1,500 cells/6 uL of assay medium per well into black wall/clear-bottom 1536-well plates using a Multidrop Combi (ThermoFisher Scientific, Waltham, MA) dispenser. After the assay plates were incubated at 37 C and 5% CO2 for an overnight, 23 nL of compounds dissolved in DMSO, positive controls or DMSO only was transferred to the assay plate by a Pintool station (Kalypsys, San Diego, CA). The assay plates were incubated at 37 C and 5% CO2 for 5 hr. One uL of LiveBLAzer B/G FRET substrate (Life Technologies) was added using a FRD (Flying Reagent Dispenser, Aurora Discovery, San Diego, CA) and the plates were incubated at room temperature for 2 hr. Fluorescence intensity (405 nm excitation, 460 nm and 530 nm emissions) was measured using an Envision plate reader (PerkinElmer, Shelton, CT). For cytotoxicity, 4 ul/well of CellTiter-Glo reagent was added into the assay plates using an FRD. After 30 min incubation at room temperature, the luminescence intensity was measured using a ViewLux plate reader (PerkinElmer).
% is set by controls: 0 for no effect and ±100 for the full control effect.

SMILES	outcome	activity change, negative = cytotoxicity
COc1nc(N)nc2nc[nH]c12	inactive	
CC1CCc2c(N3CCC(O)CC3)c(F)cc3c(=O)c(C(=O)O)cn1c23 (stereo not given)	inactive	
CCOC(=O)CC1(C)OCC(C)O1 (stereo not given)	inactive	
CC(C)Nc1ccccc1	inactive	
O=C(O)[C@H](O)c1ccccc1	inactive	
C=CCSSCCC	inactive	
CC(C)COC(=O)c1ccccc1	inactive	
CCCCCCCCCCCCCCCCCC#N	inactive	
CO[C@@]1(NC(=O)Cc2cccs2)C(=O)N2C(C(=O)O)=C(COC(N)=O)CS[C@@H]21	inactive	
O=C1c2ccccc2C(=O)c2cc(Cl)ccc21		0.196% [at 6.95 µM] (inactive)
O=C=NCC1CCCC(CN=C=O)C1 (stereo not given)	inactive	
CC1(C)O[C@H]2CC(=O)OC[C@]23[C@H]2CC[C@@]4(C)[C@H](c5ccoc5)OC(=O)[C@H]5O[C@]54[C@]2(C)C(=O)C[C@@H]13	inactive	
CCOCCOCC	inactive	
CCC/C=C(\C=O)CC	inactive	
CC(C)=CCC/C(C)=C/COC=O	inactive	
CCCSSCCC	inactive	
CNCCS(=O)(=O)O	inactive	
CCC(=O)Oc1ccc2c(c1)CC[C@@H]1[C@@H]2CC[C@@]2(C)[C@H]1C[C@@H](OC(=O)CC)[C@@H]2OC(=O)CC	inactive	
CC(N)CCCC(C)(C)O (stereo not given)	inactive	
CCC(C)C(=O)OCCc1ccccc1 (stereo not given)	inactive	

SMILES	outcome	activity change, negative = cytotoxicity
CC1=NN(c2ccc(S(=O)(=O)O)cc2)C(=O)C1	inactive	
CC(=O)OC1CCCCC1C(C)(C)C (stereo not given)	inactive	
CCCCOC(=O)[C@H](C)O	inactive	
COP(=O)(O)OP(=O)(O)OC	inactive	
COS(=O)(=O)O	inactive	
c1ccc(-c2nn[nH]n2)cc1	inactive	
CCCCCC/C=C/C(=O)OC	inactive	
Fc1ccccc1	inactive	
CCC(=O)c1c(O)cc(O)cc1O	inactive	
COc1cc(OC)nc(O[C@H](C(=O)O)C(OC)(c2ccccc2)c2ccccc2)n1	inactive	
[O-][n+]1cccc(/C(Cl)=N/OC[C@@H](O)CN2CCCCC2)c1	inactive	
CCC[C@@H]1C[C@@H](C(=O)N[C@@H]([C@H]2O[C@H](SC)[C@H](O)[C@@H](O)[C@H]2O)[C@@H](C)O)N(C)C1	inactive	
O=Cc1cc2ccccc2o1	inactive	
CCCCCCC1(C)CCC(=O)O1 (stereo not given)	inactive	
CC(C)CO	inactive	
Cc1ccc(C(C)NC(=O)[C@@H](NC(=O)OC(C)C)C(C)C)cc1 (stereo not given in full)	inactive	
CN(C)CCN(C)CCO	inactive	
CCN1CCCC1CN (stereo not given)	inactive	
CC1=C(C(=O)O)N2C(=O)[C@@H](NC(=O)[C@H](N)C3=CCC=CC3)[C@H]2SC1	inactive	
CN(C)C(C)(C)CO	inactive	
